Shown are actives, neighbours in structure and some others; about 0.65% of the full set was active somewhere.
MRP resist rev: compounds reversing MRP-mediated drug resistance; differential viability (reversal), % at 10 µM; H69AR cells + 2 uM doxorubicin, CellTiter-Glo, 72 h; 0.04% of 85,000 active;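 active = viability drop by adding the cancer drug above about 55%, with treated viability meeting a 40% cutoff, limit read from the data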;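 note: larger differential means the compound sensitizes cells more to doxorubicin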
MRP-1 activ: activators of MRP-1 | 0.61% of 140,000 active | H69AR cells + doxorubicin, viability rescue, CellTiter-Glo | AID 799 | viability increase, % at 10 µM;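 active = viability gain under doxorubicin at or above a set limit, the compound median plus 3 SD, cut at about 4.7% in these data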;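 note: MRP-1 overexpressing cells given doxorubicin 25 µM after compound pretreatment; 18-22 h compound pretreatment then 72 h with doxorubicin before readout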
Large screens that a line does not name were inactive.

CCC(CO)[n+]1c(C)cc(/C=C2\Sc3ccccc3N2Cc2ccccc2)cc1C (stereo not given)	none (no result: MRP resist rev)
CCCCCCOC(=O)c1ccc(NC(=O)c2cc(OC)c(OC)c(OC)c2Br)cc1	MRP-1 activ 4.9 (no result: MRP resist rev)
COc1ccc(NC(=O)CN(C)C(=O)c2ccc(C)s2)cc1	none
Cc1ccccc1NC(=O)c1ccccc1NC(=O)CCC(=O)O	none (no result: MRP resist rev)
O=c1c(-c2nnc(SCc3ccc(Cl)cc3)o2)cccn1Cc1ccccc1	MRP-1 activ 5.4 (no result: MRP resist rev)
Clc1ccc(OCCSc2ncccn2)c2ccccc12	MRP-1 activ 5.0
O=C1c2cccc(OCc3ccc(F)cc3)c2CCN1Cc1ccccc1	none (no result: MRP resist rev)
Cc1ccc(C(=O)CSc2nnc(COc3cccc4cccnc34)o2)cc1	none
COc1cc(/C=C2\SC(=S)N(Nc3ccccc3)C2=O)ccc1O	none (no result: MRP resist rev)
Cc1ccc(N2CCN(C(=O)c3ccccc3NC(=O)C3CC=CCC3C(=O)O)CC2)cc1 (stereo not given)	none (no result: MRP resist rev)
Cc1cc(NC(=O)c2c(Br)c(C)nn2C)no1	none (no result: MRP resist rev)
COc1ccc(N2C(=O)CCC(C(=O)O)C2c2ccc(F)cc2)cc1 (stereo not given)	none
O=C(Cc1ccc(Br)cc1)OCC(=O)N1CCc2ccccc2C1	none (no result: MRP resist rev)
CCN(CC)S(=O)(=O)c1ccc(C)c(NC(=S)NNC(=O)C2CC2)c1	none (no result: MRP resist rev)
CCOc1ccc(NC(=O)N2CCC(n3c(=O)[nH]c4ccccc43)CC2)cc1	MRP-1 activ 5.6
Cn1nnnc1SCc1csc(Nc2ccccc2)n1	none
CC(C)c1cc(C(=O)N/N=C/c2cccnc2)n[nH]1	none (no result: MRP resist rev)
O=C(NC(=S)Nc1ccccc1N1CCCCC1)c1ccc(-c2cccc([N+](=O)[O-])c2)o1	MRP-1 activ 8.0
Cc1cccc(-n2c(N)cc(=O)nc2SCC(=O)Nc2nnc(CC(C)C)s2)c1	none
Cc1ccccc1-c1nc2cc(Cl)ccc2o1	none
COc1ccc(/C=N/NC(=S)Nc2cccc(C(=O)O)c2)cc1OC	none (no result: MRP resist rev)
CCCN1C(=O)c2cc(C(=O)NCc3cccs3)ccc2C1O (stereo not given)	none
COc1cccc(/C=N/NC(=O)CSc2ccccc2C)c1O	none (no result: MRP resist rev)
COc1ccc(Nc2nc(-c3cccc([N+](=O)[O-])c3)nc3ccccc23)cc1	none (no result: MRP resist rev)
Cc1ccc(C(C)C)c(OCc2nc(-c3nonc3N)no2)c1	MRP-1 activ 6.4
COc1ccc(C(=O)NC(=S)Nc2nc(C)c(C(=O)N(C)C)s2)cc1	none (no result: MRP resist rev)
Cc1ccc(C(=O)Nc2cc(C)c(OCC(=O)N3CCOCC3)c(C)c2)cc1	none
N=C1c2ccccc2CN1NC(=O)c1cccc(S(=O)(=O)N2CCCC2)c1	none (no result: MRP resist rev)
Cc1ccc(CNn2cnnc2SCc2ccc(F)cc2)cc1	none
Cc1c(Cl)c([N+](=O)[O-])nn1CC(=O)NC(C)C1CC2CCC1C2 (stereo not given)	none (no result: MRP resist rev)
O=C(O)CSc1ncn[nH]1	none
CCCC1S/C(=N/N=C/c2ccc(OC)cc2)N(Cc2ccc(OC)cc2)C1=O (stereo not given)	none
COc1ccc(OC)c(-c2csc(NC(=O)CSc3ccc([N+](=O)[O-])cc3)n2)c1	none (no result: MRP resist rev)
CCOc1nc(NC(=O)NS(=O)(=O)c2cccc(Cl)c2)nc(-c2ccccc2)n1	none (no result: MRP resist rev)
Cc1ccc(OCc2nnc(SCC(=O)Nc3cccc4ccccc34)n2-c2ccccc2)cc1	MRP-1 activ 6.3
COc1cc(C(=O)NCC(=O)N/N=C(/C)c2cccs2)cc(OC)c1OC	none (no result: MRP resist rev)
CCc1c(C)sc(NC(=O)c2cc(-c3ccc(O)cc3)on2)c1C#N	none
CCOC(=O)c1[nH]c2ccc(C)cc2c1N	none
CCOC(=O)c1[nH]c2cc(OC)c(OC)cc2c1N	MRP-1 activ 8.5
O=C(Cn1c(COc2ccccc2)nc2ccccc21)Nc1cc(Cl)ccc1Cl	none (no result: MRP resist rev)
O=C(Nc1ccc(Oc2ccccc2)cc1)c1cnc2n(c1=O)CCS2	MRP-1 activ 6.0
CC(C)Cc1ccc(/C=C/C(=O)NC2CC2)cc1	none (no result: MRP resist rev)
COc1ccccc1NC(=O)Cn1nc(-c2ccc(Cl)cc2)c2ccccc2c1=O	none
O=C(Nc1ccccc1F)c1ccc(COc2ccc(Cl)cc2Cl)o1	none
CC(=O)NN1C(=O)/C(=C\c2ccc(C)cc2)SC1=S	MRP-1 activ 11 (no result: MRP resist rev)
O=C(c1cccs1)N1N=C(c2ccccc2)CC1c1ccccc1 (stereo not given)	none (no result: MRP resist rev)
O=C(CSc1nc2ccccc2n1Cc1ccccc1)N/N=C/c1ccco1	none (no result: MRP resist rev)
CCc1nnc(NC(=O)[C@@H]2CCCN2S(=O)(=O)c2ccc3c(c2)OCCO3)s1	none
CC(=O)c1ccc(N2CCN(c3ncc(C(F)(F)F)cc3Cl)CC2)cc1	none
CCN=C1SC(CC(=O)NCCc2ccc(OC)cc2)C(=O)N1CC (stereo not given)	none (no result: MRP resist rev)
CNC(=O)[C@@]1(C)C=C[C@@H](Cc2ccccc2)N1C(=O)OC	none (no result: MRP resist rev)
Cc1[nH]c2ccccc2c1C(=O)C(=O)NCCC1=CCCCC1	MRP-1 activ 12.0 (no result: MRP resist rev)
Brc1ccc(N=C(c2ccccc2)c2ccncc2)cc1	none (no result: MRP resist rev)
COc1cc(/C=N/NC(=S)Nc2cccc(C(=O)O)c2)cc(OC)c1OC	MRP-1 activ 4.8 (no result: MRP resist rev)
COc1ccccc1/C=C(/CC(=O)NCc1ccc2c(c1)OCO2)c1nc2ccccc2s1	none (no result: MRP resist rev)
O=C1NC(=Nc2ccc(Cl)cc2)SC1Cc1cc(Cl)ccc1Cl (stereo not given)	MRP-1 activ 6.9 (no result: MRP resist rev)
COc1ccc(/C=C2/SC(=S)N(CCC(=O)O)C2=O)cc1	none (no result: MRP resist rev)
CC(=O)c1cc(C(=O)Nc2ccc(C(=O)O)cc2)oc1C	none
CCOC(=O)c1c(-c2ccccc2)oc2cc(CN(C)C)c(O)c(CN(C)C)c12	none (no result: MRP-1 activ)
O=C(CCN1C(=O)/C(=C\c2ccccc2)SC1=S)NNC(=O)c1cccnc1	MRP-1 activ 8.8 (no result: MRP resist rev)
CN(C(=O)Nc1ccc(Cl)cc1Cl)[C@H]1c2cc(Br)ccc2OC[C@H]1CO	none (no result: MRP resist rev)
Cc1ccc(NC(=O)c2ccccc2-c2ccc(C(F)(F)F)cc2)cc1S(=O)(=O)N1CCOCC1	none (no result: MRP resist rev)
COc1ccc(NS(=O)(=O)c2cc(NC(=O)CNC(=O)c3ccc(C)s3)ccc2Cl)cc1	MRP-1 activ 14.3 (no result: MRP resist rev)
Cc1ccccc1N=C1NC(=O)CC(c2ccccc2)S1 (stereo not given)	none (no result: MRP resist rev)
C/C(=N\NC(=O)c1cccc(S(=O)(=O)Nc2cccc(Cl)c2)c1)c1cccs1	MRP-1 activ 5.6 (no result: MRP resist rev)
Cc1nn(CCC(N)=S)c2nc(-c3cccs3)cc(C(F)(F)F)c12	none (no result: MRP resist rev)
C=CCNC(=O)CC(=O)N/N=C/c1cccc(C)c1	none (no result: MRP resist rev)
COc1ccc(C2C(C#N)=C(N)SC(N)=C2C#N)cc1OC	none
COc1cccc(C2SCC(=O)N2c2ccc(Br)cc2)c1OC (stereo not given)	none (no result: MRP resist rev)
Cc1ccc(Nc2nc(CSc3nnnn3C)cs2)cc1	MRP-1 activ 5.4
O=C(N/N=C/c1ccc(-c2ccc([N+](=O)[O-])cc2)o1)C(O)c1ccccc1 (stereo not given)	MRP-1 activ 5.5 (no result: MRP resist rev)
COc1ccc(N2CCN(c3oc(COc4ccc(Cl)cc4)nc3C#N)CC2)cc1	MRP-1 activ 5.8 (no result: MRP resist rev)
Cc1cccc(NC(=O)CCC(=O)N/N=C/c2cc([N+](=O)[O-])ccc2O)c1	MRP-1 activ 4.9 (no result: MRP resist rev)
O=C(NC(=S)Nc1ccccc1N1CCOCC1)c1ccc(-c2cccc(Cl)c2)o1	MRP-1 activ 5.2 (no result: MRP resist rev)
CN1CCN(c2nc3c(c(=O)n(C)c(=O)n3C)n2Cc2cccc3ccccc23)CC1	none
COc1ccc(NC(=O)COC(=O)c2c3c(nc4ccccc24)CCCC3)cc1	none
CCC1(C)Cc2c(sc3c2c(=O)n(C)c2nnc(SCC(=O)c4ccc(Cl)cc4)n32)CO1 (stereo not given)	none (no result: MRP-1 activ)
CC(=O)NCCC(=O)Nc1ccc(C)c(F)c1	none
CC(=O)N(CC1CCCO1)c1nnc(-c2cnccn2)s1 (stereo not given)	none
